Test results from PubChem BioAssay (EPA / NIEHS).
Inconclusive results are not listed. Where a structure was tested more than once in an assay, its records may differ in their call. Active and inactive are the calls of the source. The calls were made as follows: active = hit-call score of the fitted dose curve at least 0.9, where 1 is the maximum; inconclusive = response in the unintended direction; inactive = score below 0.9.

Assays:
PGR (gene 5241) = PGR (gene 5241) (UniProt P06401); assay: NVS_NR_hPR: NovaScreen (NVS) Nuclear Receptor Binding Assay for human Progestron Receptor (PR) (AID 2283360);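 also: active means loss of bound radioligand signal versus DMSO baseline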
Method in brief: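 T47D lysate; tritiated or iodinated radioligand; scintillation count at 18 h. DMSO = negative control/baseline. Primary: 25 uM, duplicate. Secondary: concentration series for actives.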

[1] = molecular target: human Thyroid Receptor Alpha (TRa), THRA (gene 7067) (UniProt P10827); assay: NVS_NR_hTRa_Antagonist: NovaScreen (NVS) Nuclear Receptor Binding Assay for human Thyroid Receptor Alpha Antagonism (TRa) (AID 2283362);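 also: activity is loss of signal relative to DMSO baseline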
Method in brief: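 Cell-free binding assay on extracted receptor protein, read 1 h after chemical dosing by AlphaLISA chemiluminescence; loss of signal relative to DMSO baseline marks antagonism. Primary screen ran in duplicate at 25 uM, with concentration series for actives.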

[2] = molecular target: Glucocorticoid receptor (Homo sapiens) (UniProt P04150); assay: NVS_NR_hGR: NovaScreen (NVS) Nuclear Receptor Binding Assay for human Glucocorticoid Receptor (GR) (AID 2283363);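 as to AC50: activity is loss of specific radioligand binding signal relative to DMSO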
Method in brief: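 Filter scintillation readout of tritiated/iodinated radioligand displaced by test chemical; cell-free extracted protein; 16 h. DMSO = negative control/baseline. Duplicate single-point 25 uM screen, then concentration-response on actives.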

[3] = molecular target: rat Androgen Receptor (AR), Ar (gene 24208) (UniProt P15207); assay: NVS_NR_rAR: NovaScreen (NVS) Nuclear Receptor Binding Assay for rat Androgen Receptor (AR) (AID 2283366)
Method in brief: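 Actives from a duplicate single-concentration (25 uM) primary run went on to concentration series. Displacement of radioligand was counted by filtration and scintillation, 18 h post-dose, using prostate extracts from testosterone-pretreated rats, with DMSO as baseline.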

[4] = molecular target: human Serotonin Transporter (SERT), SLC6A4 (gene 6532) (UniProt P31645); assay: NVS_TR_hSERT: NovaScreen (NVS) Transporter Assay for human Serotonin Transporter (SERT) (AID 2283372)
Method in brief: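 Human platelet membrane preparation; displacement of radioligand from serotonin transporter measured after 1 h by filtration and scintillation counting. Single 25 uM duplicate screen, then concentration series for actives, with DMSO as negative baseline.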

[5] = molecular target: human Peroxisome Proliferator-activated Receptor alpha (PPARa), PPARA (gene 5465) (UniProt Q07869); assay: NVS_NR_hPPARa: NovaScreen (NVS) Nuclear Receptor Binding Assay for human Peroxisome Proliferator-activated Receptor alpha (PPARa) (AID 2283359);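 also: activity means loss of TR-FRET signal versus DMSO baseline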
Method in brief: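 TR-FRET signal measured at 1 h post-dosing; loss-of-signal versus DMSO negative control taken as activity. Extracted gene-protein, cell-free format. Initial single-point duplicates at 25 uM, then concentration-response retests.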

[6] = molecular target: Retinoic acid receptor alpha (Homo sapiens) (UniProt P10276); assay: NVS_NR_hRARa_Agonist: NovaScreen (NVS) Nuclear Receptor Binding Assay for human Retinoic Acid Alpha Receptor Agonism (RAR) (AID 2283361)
Method in brief: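 TR-FRET signal, 2 h post-dosing; cell-free extracted protein; DMSO = baseline, positive fitting direction; 25 uM single-point duplicate, then concentration series for actives.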

[7] = molecular target: Nuclear receptor subfamily 1 group I member 2 (Homo sapiens) (UniProt O75469); assay: NVS_NR_hPXR: NovaScreen (NVS) Nuclear Receptor Binding Assay for human Pregnane X Receptor (PXR) (AID 2283365);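 also: a drop in FRET signal versus DMSO baseline means the compound binds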
Method in brief: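 Cell-free binding assay with extracted human PXR protein, read by TR-FRET 2 h after dosing; loss of signal relative to DMSO baseline indicates binding. Primary screen at 25 uM in duplicate, actives retested in concentration series.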

[8] = system: guinea pig Dopamine Transporter (DAT), gene 100714898; assay: NVS_TR_gDAT: NovaScreen (NVS) Transporter Assay for guinea pig Dopamine Transporter (DAT) (AID 2283369);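 also: active compounds lower bound radioligand signal relative to DMSO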
Method in brief: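 Guinea pig striatal membranes; radioligand displacement measured by filter-based scintillation counting 2 h after dosing. Initial duplicate screen at 25 uM, then concentration-response up to 50 uM for hits; loss of signal versus DMSO baseline.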

[9] = molecular target: human Adenosine Transporter (Adot), SLC29A1 (gene 2030) (UniProt Q99808); assay: NVS_TR_hAdoT: NovaScreen (NVS) Transporter Assay for human Adenosine Transporter (Adot) (AID 2283368)
Method in brief: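 Binding displacement on U937 extracted protein, read 1 h post-dose by filtration and scintillation counting. Primary duplicate test at 25 uM, then singleton concentration series with 50 uM top; DMSO baseline.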

PGR (gene 5241), sequence (P06401 whole entry, looked up): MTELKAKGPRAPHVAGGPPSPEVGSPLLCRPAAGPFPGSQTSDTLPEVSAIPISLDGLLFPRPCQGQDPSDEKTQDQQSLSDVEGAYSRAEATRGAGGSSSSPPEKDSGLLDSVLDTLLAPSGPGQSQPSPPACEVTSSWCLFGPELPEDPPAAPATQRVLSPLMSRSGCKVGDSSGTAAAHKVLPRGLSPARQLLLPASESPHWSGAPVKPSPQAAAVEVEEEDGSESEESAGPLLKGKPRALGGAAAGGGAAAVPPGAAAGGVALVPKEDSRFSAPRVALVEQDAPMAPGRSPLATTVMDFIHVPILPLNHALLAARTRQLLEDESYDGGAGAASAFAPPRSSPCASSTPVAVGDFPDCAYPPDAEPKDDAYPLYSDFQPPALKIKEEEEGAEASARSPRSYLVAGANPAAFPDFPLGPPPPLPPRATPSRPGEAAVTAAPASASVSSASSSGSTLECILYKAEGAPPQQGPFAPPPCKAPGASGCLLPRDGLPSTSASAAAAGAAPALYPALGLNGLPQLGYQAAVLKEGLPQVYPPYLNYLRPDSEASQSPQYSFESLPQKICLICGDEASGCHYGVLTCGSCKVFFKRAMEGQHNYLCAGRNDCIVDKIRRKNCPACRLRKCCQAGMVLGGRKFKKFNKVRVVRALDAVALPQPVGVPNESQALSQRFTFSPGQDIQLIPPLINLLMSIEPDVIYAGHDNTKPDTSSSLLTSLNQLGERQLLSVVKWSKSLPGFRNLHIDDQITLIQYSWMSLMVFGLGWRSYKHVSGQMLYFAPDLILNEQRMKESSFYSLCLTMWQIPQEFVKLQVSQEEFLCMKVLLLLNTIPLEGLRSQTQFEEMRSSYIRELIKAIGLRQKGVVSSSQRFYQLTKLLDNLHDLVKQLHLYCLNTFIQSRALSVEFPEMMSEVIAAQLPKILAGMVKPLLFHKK
human Serotonin Transporter (SERT), SLC6A4 (gene 6532), sequence (P31645 whole entry, looked up): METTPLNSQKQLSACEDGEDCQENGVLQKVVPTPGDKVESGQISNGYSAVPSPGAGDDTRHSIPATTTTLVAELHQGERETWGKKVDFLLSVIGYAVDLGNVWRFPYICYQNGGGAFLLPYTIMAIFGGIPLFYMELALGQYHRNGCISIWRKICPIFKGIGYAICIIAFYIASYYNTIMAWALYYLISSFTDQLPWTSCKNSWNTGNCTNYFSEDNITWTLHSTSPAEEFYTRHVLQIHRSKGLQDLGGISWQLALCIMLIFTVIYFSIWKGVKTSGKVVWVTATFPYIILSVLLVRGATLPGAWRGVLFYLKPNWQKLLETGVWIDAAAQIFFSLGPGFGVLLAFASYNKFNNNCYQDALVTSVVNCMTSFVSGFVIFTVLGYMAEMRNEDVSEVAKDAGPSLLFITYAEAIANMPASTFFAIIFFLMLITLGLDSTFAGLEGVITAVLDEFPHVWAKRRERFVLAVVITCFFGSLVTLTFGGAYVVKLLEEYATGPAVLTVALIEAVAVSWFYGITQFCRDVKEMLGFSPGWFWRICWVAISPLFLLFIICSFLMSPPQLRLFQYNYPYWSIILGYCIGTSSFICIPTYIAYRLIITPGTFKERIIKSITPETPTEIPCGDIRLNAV
human Adenosine Transporter (Adot), SLC29A1 (gene 2030), sequence (Q99808 whole entry, looked up): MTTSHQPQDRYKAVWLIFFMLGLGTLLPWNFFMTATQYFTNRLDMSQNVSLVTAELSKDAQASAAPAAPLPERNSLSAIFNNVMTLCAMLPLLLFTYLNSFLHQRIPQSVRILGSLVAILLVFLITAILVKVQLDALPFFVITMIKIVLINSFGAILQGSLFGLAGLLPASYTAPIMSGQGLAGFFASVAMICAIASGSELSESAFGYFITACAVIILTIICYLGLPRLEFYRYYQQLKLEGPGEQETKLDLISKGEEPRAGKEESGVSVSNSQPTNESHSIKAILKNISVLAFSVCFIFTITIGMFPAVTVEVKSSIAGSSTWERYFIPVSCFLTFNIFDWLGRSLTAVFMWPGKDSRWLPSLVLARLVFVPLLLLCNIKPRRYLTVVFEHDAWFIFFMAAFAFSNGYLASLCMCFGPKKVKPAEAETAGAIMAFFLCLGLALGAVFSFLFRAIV
human Peroxisome Proliferator-activated Receptor alpha (PPARa), PPARA (gene 5465), sequence (Q07869 whole entry, looked up): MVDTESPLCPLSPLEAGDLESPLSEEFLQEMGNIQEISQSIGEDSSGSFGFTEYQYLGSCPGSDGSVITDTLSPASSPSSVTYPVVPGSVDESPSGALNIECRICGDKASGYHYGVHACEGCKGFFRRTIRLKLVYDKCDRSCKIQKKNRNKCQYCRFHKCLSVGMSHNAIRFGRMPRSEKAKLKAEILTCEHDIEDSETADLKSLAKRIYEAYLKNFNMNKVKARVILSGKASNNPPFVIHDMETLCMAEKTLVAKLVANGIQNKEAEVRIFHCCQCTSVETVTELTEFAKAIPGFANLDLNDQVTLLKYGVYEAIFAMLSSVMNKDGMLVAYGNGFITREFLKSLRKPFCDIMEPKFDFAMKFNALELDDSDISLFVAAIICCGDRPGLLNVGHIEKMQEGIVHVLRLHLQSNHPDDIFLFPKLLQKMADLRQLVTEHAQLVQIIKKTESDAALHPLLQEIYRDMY
Glucocorticoid receptor (Homo sapiens), sequence (P04150 whole entry, looked up): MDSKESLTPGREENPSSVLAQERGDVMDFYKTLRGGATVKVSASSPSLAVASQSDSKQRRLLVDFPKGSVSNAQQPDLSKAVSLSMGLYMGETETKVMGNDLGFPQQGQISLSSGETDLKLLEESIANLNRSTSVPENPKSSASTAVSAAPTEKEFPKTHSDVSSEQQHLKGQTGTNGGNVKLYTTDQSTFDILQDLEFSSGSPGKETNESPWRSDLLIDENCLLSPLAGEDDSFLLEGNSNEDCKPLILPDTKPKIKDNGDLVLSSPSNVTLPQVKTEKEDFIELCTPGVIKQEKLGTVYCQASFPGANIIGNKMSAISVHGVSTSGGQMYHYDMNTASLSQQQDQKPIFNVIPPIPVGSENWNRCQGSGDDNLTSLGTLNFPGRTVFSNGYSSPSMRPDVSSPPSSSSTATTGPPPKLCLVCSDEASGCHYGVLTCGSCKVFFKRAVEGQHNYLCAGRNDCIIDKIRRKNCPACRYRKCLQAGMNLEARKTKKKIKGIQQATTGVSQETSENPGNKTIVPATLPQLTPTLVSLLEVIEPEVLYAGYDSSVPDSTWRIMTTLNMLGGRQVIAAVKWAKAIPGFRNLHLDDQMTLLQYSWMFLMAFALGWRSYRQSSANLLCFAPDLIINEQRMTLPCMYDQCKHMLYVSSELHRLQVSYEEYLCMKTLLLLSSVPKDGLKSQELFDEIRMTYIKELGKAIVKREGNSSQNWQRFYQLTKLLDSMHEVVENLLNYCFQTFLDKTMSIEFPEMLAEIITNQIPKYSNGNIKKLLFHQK
Nuclear receptor subfamily 1 group I member 2 (Homo sapiens), sequence (O75469 whole entry, looked up): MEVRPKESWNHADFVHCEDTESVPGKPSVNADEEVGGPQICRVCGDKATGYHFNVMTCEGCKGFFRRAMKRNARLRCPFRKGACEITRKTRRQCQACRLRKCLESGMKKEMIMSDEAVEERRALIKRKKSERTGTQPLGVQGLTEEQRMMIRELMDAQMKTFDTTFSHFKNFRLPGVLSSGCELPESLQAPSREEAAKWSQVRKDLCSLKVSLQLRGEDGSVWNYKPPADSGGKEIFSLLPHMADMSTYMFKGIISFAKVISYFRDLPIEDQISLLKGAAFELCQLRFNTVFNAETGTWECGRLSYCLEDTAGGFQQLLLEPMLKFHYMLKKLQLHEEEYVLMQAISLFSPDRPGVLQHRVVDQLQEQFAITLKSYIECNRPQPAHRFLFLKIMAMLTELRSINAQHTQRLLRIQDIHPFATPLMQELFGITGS
human Thyroid Receptor Alpha (TRa), THRA (gene 7067), sequence (P10827 whole entry, looked up): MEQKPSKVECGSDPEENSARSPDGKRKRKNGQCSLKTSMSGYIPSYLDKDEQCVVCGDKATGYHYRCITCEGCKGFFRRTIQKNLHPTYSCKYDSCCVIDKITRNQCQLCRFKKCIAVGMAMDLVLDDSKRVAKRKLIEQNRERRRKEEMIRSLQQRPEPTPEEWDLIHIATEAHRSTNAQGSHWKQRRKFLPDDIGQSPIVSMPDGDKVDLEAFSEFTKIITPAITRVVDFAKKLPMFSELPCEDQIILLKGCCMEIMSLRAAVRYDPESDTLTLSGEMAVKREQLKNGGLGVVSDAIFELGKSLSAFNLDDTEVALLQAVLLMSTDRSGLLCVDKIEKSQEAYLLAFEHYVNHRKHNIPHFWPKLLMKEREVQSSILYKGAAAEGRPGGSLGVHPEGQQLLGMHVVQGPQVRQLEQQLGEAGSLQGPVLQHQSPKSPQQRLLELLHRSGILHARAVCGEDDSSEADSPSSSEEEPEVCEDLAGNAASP
Retinoic acid receptor alpha (Homo sapiens), sequence (P10276 whole entry, looked up): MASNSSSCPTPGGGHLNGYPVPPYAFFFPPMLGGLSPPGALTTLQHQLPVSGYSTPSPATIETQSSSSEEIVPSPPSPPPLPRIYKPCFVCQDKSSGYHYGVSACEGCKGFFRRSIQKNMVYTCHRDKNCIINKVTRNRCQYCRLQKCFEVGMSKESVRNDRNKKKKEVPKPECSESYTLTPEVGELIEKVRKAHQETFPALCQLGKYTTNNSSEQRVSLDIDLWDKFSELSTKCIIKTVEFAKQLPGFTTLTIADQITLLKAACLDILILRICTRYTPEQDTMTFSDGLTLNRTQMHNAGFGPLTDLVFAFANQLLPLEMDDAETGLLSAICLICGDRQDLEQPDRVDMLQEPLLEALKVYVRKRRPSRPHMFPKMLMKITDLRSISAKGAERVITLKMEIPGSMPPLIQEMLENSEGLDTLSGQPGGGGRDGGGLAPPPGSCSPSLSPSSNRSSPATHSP

With CCNc1nc(Cl)nc(NC(C)C)n1 the outcome (PGR (gene 5241)) was “inactive”, the outcome [1] was “inactive” and the outcome [2] was “inactive”.

For CC(C)Oc1cc(-n2nc(C(C)(C)C)oc2=O)c(Cl)cc1Cl, the outcome (PGR (gene 5241)) was “inactive”.

For CCCCC(CC)COC(=O)c1ccccc1C(=O)OCC(CC)CCCC (stereo not drawn), the outcome [1] was “inactive” and the AC50 [2] was 8.8 µM (active).

For CCOC(=O)CC(SP(=S)(OC)OC)C(=O)OCC (stereo not drawn), the outcome (PGR (gene 5241)) was “inactive”, the outcome [2] was “inactive” and the outcome [3] was “inactive”.

COc1nc(NC(C)C)nc(NC(C)C)n1 was tested, and the outcome [4] was “inactive”.

In the case of CCCN(CCC)c1c([N+](=O)[O-])cc(S(N)(=O)=O)cc1[N+](=O)[O-], the outcome [5] was “inactive”, the AC50 (PGR (gene 5241)) was 4.36 µM (active) and the outcome [6] was “inactive”. The outcome [1] was “inactive”, the outcome [2] was “inactive” and the AC50 [7] was 6.68 µM (active).

For C#CCOS(=O)OC1CCCCC1Oc1ccc(C(C)(C)C)cc1 (stereo not drawn), the outcome [1] was “inactive”, the AC50 [2] was 16.5 µM (active) and the AC50 [8] was 15.6 µM (active).

CCNc1nc(Cl)nc(NCC)n1 was tested, and the outcome [2] was “inactive”.

In the case of N#CC(CCc1ccc(Cl)cc1)(Cn1cncn1)c1ccccc1 (stereo not drawn), the outcome [3] was “inactive” and the outcome [9] was “inactive”.

With C=CCC1=C(C)[C@@H](OC(=O)[C@@H]2[C@@H](C=C(C)C)C2(C)C)CC1=O the outcome [7] was “inactive” and the AC50 [8] was 20.3 µM (active).

In the case of OC(c1ccc(Cl)cc1)(c1cncnc1)c1ccccc1Cl (stereo not drawn), the AC50 [2] was 8.34 µM (active).

CC1=C(C(=O)Nc2ccccc2)SCCO1 was tested, and the AC50 [8] was 13.9 µM (active).

In the case of Cc1cc(Cl)ccc1OCC(=O)O, the outcome [4] was “inactive”.

In the case of C=CCC1=C(C)C(OC(=O)C2C(C=C(C)C)C2(C)C)CC1=O (stereo not drawn), the outcome [2] was “inactive”, the AC50 [8] was 26.2 µM (active) and the outcome [8] was “inactive”.

In the case of COC(=O)c1ccccc1C(=O)OC, the outcome (PGR (gene 5241)) was “inactive” and the outcome [2] was “inactive”.

With CCCC1COC(Cn2cncn2)(c2ccc(Cl)cc2Cl)O1 (stereo not drawn) the outcome (PGR (gene 5241)) was “inactive”, the AC50 [2] was 10.5 µM (active) and the outcome [7] was “inactive”. For the same compound, the outcome [3] was “inactive”.

For Oc1ccccc1-c1ccccc1, the outcome [5] was “inactive”, the outcome [1] was “inactive” and the AC50 [7] was 15.7 µM (active).

CCCCOC(=O)c1ccccc1C(=O)OCCCC was tested, and the outcome (PGR (gene 5241)) was “inactive”, the AC50 [1] was 0.111 µM (active) and the outcome [2] was “inactive”. For the same compound, the outcome [7] was “inactive”, the AC50 [8] was 19.5 µM (active) and the outcome [8] was “inactive”.

In the case of COc1ccc(C(c2ccc(OC)cc2)C(Cl)(Cl)Cl)cc1, the outcome [5] was “inactive”, the outcome [1] was “inactive” and the outcome [2] was “inactive”. The outcome [7] was “inactive” and the AC50 [8] was 14 µM (active).

With COP(N)(=O)SC (stereo not drawn) the outcome [2] was “inactive”.

In the case of C=CC1(C)OC(=O)N(c2cc(Cl)cc(Cl)c2)C1=O (stereo not drawn), the AC50 [5] was 37.4 µM (active), the AC50 [2] was 6.97 µM (active) and the outcome [2] was “inactive”.

For COC(=O)C(C)Oc1ccc(Oc2ccc(Cl)cc2Cl)cc1 (stereo not drawn), the outcome [8] was “inactive”.

With N#Cc1cc(Br)c(O)c(Br)c1 the outcome [5] was “inactive”.

CON(C)C(=O)Nc1ccc(Cl)c(Cl)c1 was tested, and the outcome (PGR (gene 5241)) was “inactive”, the AC50 [2] was 8.61 µM (active) and the outcome [7] was “inactive”.

In the case of COC(=O)N(OC)c1ccccc1COc1ccn(-c2ccc(Cl)cc2)n1, the AC50 [2] was 2.01 µM (active).

In the case of CCOP(=S)(OCC)SCn1c(=O)oc2cc(Cl)ccc21, the outcome (PGR (gene 5241)) was “inactive”.

For O=C(Nc1ccccc1)Nc1ccnc(Cl)c1, the outcome [4] was “inactive”.

In the case of COc1nc(C)nc(NC(=O)NS(=O)(=O)c2ccccc2CCC(F)(F)F)n1, the AC50 [9] was 0.0855 µM (active), the outcome [9] was “inactive” and the outcome [4] was “inactive”.

In the case of Cc1ccc(-c2c(Cl)nc(C#N)n2S(=O)(=O)N(C)C)cc1, the outcome [2] was “inactive”.

CNC(=S)S was tested, and the outcome [2] was “inactive” and the outcome [7] was “inactive”.

CCCCNC(=O)OCC#CI was tested, and the AC50 [5] was 6.55 µM (active), the outcome (PGR (gene 5241)) was “inactive” and the outcome [1] was “inactive”.

With Fc1ccc(Oc2ccnc3cc(Cl)cc(Cl)c23)cc1 the AC50 [8] was 13.8 µM (active).

With CC1COC(Cn2cncn2)(c2ccc(Oc3ccc(Cl)cc3)cc2Cl)O1 (stereo not drawn) the outcome (PGR (gene 5241)) was “inactive”, the AC50 [2] was 1.89 µM (active) and the AC50 [8] was 12.3 µM (active).

With CO/C=C(/C(=O)OC)c1ccccc1Oc1cc(Oc2ccccc2C#N)ncn1 the outcome (PGR (gene 5241)) was “inactive”, the outcome [1] was “inactive” and the outcome [2] was “inactive”. For the same compound, the outcome [7] was “inactive”, the outcome [3] was “inactive” and the outcome [9] was “inactive”.

With CNC(=O)ON=CC(C)(C)SC the outcome (PGR (gene 5241)) was “inactive” and the outcome [2] was “inactive”.
